Screening results (PubChem)
An excerpt weighted towards active compounds, which were near 12% of everything screened.
CHX counter = counter-screen for Shiga toxin inhibitors: cycloheximide protein synthesis inhibition. cell reporter, cycloheximide protein synthesis inhibition counterscreen. max response, %. actives 12% (n = 300,000); in the data active means max response mostly above about 13%, no sharp cut-off; inactive means mostly below about 14%; further: read at 38.3 µM for the half of the compounds with a filed dose; 0% is about no effect
Shiga toxin inh = Shiga toxin inhibition. Vero cells, Shiga toxin protein synthesis inhibition reporter. inhibition, % at 38.7 µM. actives 9.2% (n = 290,000). AID 2315; in the data active means inhibition mostly above about 28%, no sharp cut-off; inactive means mostly below about 43%; further: 0% is about no effect
SARS PLpro yeast = blocks SARS-CoV papain-like protease in a yeast assay. S. cerevisiae expressing SARS-CoV PLpro, growth rescue. Potency, µM (highest dose often 32.9 µM), without a hit: at the highest dose activity, positive = growth rescue, usual class: activators. actives 0.19% (n = 330,000); further: potency means the concentration at half of the fitted maximal effect; 0% is about no effect; nearly all actives have a fitted effect of over 55% in size
NS1 inh = blocks influenza NS1 protein function; Potency, µM (doses to about 46.1 µM), without a hit: at the top dose activity, positive = more growth; actives 0.4% (n = 270,000); AID 2326; further: potency means the concentration at half of the fitted maximal effect; actives are rising curves; nearly all actives have a fitted effect of over 50% in size
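Compounds were scored for reversing the slow growth caused by influenza A NS1 in S. cerevisiae, measured by optical density at 600 nm. Assay medium contained 2% galactose at pH 6.0; NS1-free yeast of the same strain were the positive control.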
An asterisk follows results filed as active. Unless noted, the call rests on the fitted dose curve.

For O=CN1CCCN(Cc2nc(-c3cccc(Cl)c3)no2)CC1 the results were CHX counter 28.3*, Shiga toxin inh 23.7, SARS PLpro yeast 0.0% and NS1 inh -3.3%.
For COc1ccc(C2Nc3ccccc3C(=O)N2NS(=O)(=O)c2ccc(C)cc2)cc1OC (configuration not stated) the results were CHX counter -2.2, Shiga toxin inh -5.7, SARS PLpro yeast 3.7% and NS1 inh -20.2%.
Screening C[C@H]1COC(=O)[C@H](Cc2ccc(F)cc2)C/C=C\C[C@@H](CC(=O)N(CCO)Cc2ccccc2)C(=O)N1 returned SARS PLpro yeast 0.1%.
Screening COc1ccc(-c2nc(-c3cccs3)no2)cc1 returned CHX counter 9.7, Shiga toxin inh -13.5, SARS PLpro yeast -1.7% and NS1 inh -9.0%.
For Cc1ccc(O)c(-c2cc(-c3ccccc3[N+](=O)[O-])[nH]n2)c1 the results were CHX counter 19.9*, Shiga toxin inh 44.4*, SARS PLpro yeast -36.4% and NS1 inh -32.5%.
Screening COc1cccc(/C=N/n2c(C)nc3ccccc3c2=O)c1O returned CHX counter 0.8, Shiga toxin inh 4.0, SARS PLpro yeast -5.4% and NS1 inh -23.4%.
O=C(COC(=O)CNS(=O)(=O)c1ccc(Br)cc1Cl)NC1CCCC1 was read as SARS PLpro yeast 0.3%.
For CC(C)c1ccc(NC2CCCN(C(=O)c3n[nH]c4c3CCC4)C2)cc1 (configuration not stated) the results were CHX counter 11.9, Shiga toxin inh 9.1, SARS PLpro yeast 3.8% and NS1 inh 1.3%.
For COc1ccc(SC[C@H](Cc2ccccc2)N2CC[C@@H](C)CCC2=O)cc1 the results were SARS PLpro yeast 2.9%.
Screening O=C(NCC(=O)N1CCCC1)c1ccc(Cl)cc1 returned CHX counter 16.4*, Shiga toxin inh 26.9*, SARS PLpro yeast -8.1% and NS1 inh 14.0%.
For C[C@@H]1CCC[C@H](C)N1Cc1nc(Cc2ccccc2Cl)no1 the results were CHX counter 13.1, Shiga toxin inh 20.4, SARS PLpro yeast 0.1% and NS1 inh 1.8%.
Screening O=C(Nc1nnc(-c2ccco2)s1)c1ccccc1 returned CHX counter 44.3*, Shiga toxin inh 88.8*, SARS PLpro yeast -7.8% and NS1 inh -49.7%.
Screening Cc1nn(-c2nnc(NC3CCCCC3)nn2)c(C)c1Br returned CHX counter 46.7*, Shiga toxin inh active, SARS PLpro yeast -19.0% and NS1 inh -22.2%.
For Clc1ccc(-c2csc(N3CCSCC3)n2)cc1 the results were CHX counter 34.8*, Shiga toxin inh 114.3*, SARS PLpro yeast -12.7% and NS1 inh 10.5%.
`Cc1nn(CC(=O)OCC(=O)Nc2ccccc2[N+](=O)[O-])c(C)c1[N+](=O)[O-]` gave CHX counter -3.5, Shiga toxin inh -8.6, SARS PLpro yeast 4.4% and NS1 inh -34.1%.
`CNC(=O)c1ccc(Nc2nc(-c3ccccc3)nc3ccccc23)cc1` gave CHX counter 15.8*, Shiga toxin inh 27.5, SARS PLpro yeast 1.2% and NS1 inh -14.3%.
For Fc1ccc(-c2csc(-c3ccncc3)n2)cc1 the results were CHX counter 31.1*, Shiga toxin inh 48.9* and SARS PLpro yeast 0.7%.
Screening CCCCNC(=O)CSc1nc(Cc2ccccc2)nc2ccccc12 returned CHX counter -1.1, Shiga toxin inh -12.7, SARS PLpro yeast -0.7% and NS1 inh 0.9%.
CN(CC(=O)Nc1cccc(F)c1)C(=O)CN1c2cccc3cccc(c23)S1(=O)=O was read as SARS PLpro yeast 3.0%.
Screening Cc1ccc(O)c(-c2cc(-c3ccccc3C)[nH]n2)c1 returned CHX counter -1.6, Shiga toxin inh 32.5*, SARS PLpro yeast -34.0% and NS1 inh -147.4%.
`CC(C)(C)N(Cc1ccccc1)C(=O)CN1C(=O)NC2(CCCCCC2)C1=O` gave SARS PLpro yeast 3.1%.
Screening COc1c(F)c(F)c(C(=O)O)c(Nc2ccc(C)cc2C)c1F returned CHX counter -1.7, Shiga toxin inh 9.5 and SARS PLpro yeast 0.5%.
Cc1cc(C)n(CCCN2CCC(C(=O)Nc3cccc(-c4cccc(F)c4)c3)CC2)n1 was read as CHX counter -4.2, Shiga toxin inh -10.9, SARS PLpro yeast -2.9% and NS1 inh 0.1%.
For CC(C)C(CC(=O)NCc1ccco1)c1ccco1 (configuration not stated) the results were CHX counter 1.0, Shiga toxin inh -2.0, SARS PLpro yeast 0.5% and NS1 inh -1.8%.
